A short description of test [1]: NCI Yeast Anticancer Drug Screen. Data for the rad50 strain (AID 155).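 Note: 0% = growth of vehicle-only cultures of the same strain.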 The conditions noted are these: S. cerevisiae rad50 strain growth inhibition; at 50.0 µM; active compounds read high. The gist of the method:
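Cells are treated with compound, grown, and their growth is then scored against vehicle-only cultures of the same repair-deficient yeast strain.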

The nature of test [2]: NCI Yeast Anticancer Drug Screen. Data for the mec2-1 strain (AID 157). The note with it: S. cerevisiae mec2-1 strain, at 50.0 µM, active compounds read high. The gist of the method: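 Cells of the genetically defined mec2-1 yeast strain are incubated with test compound. Inhibition of growth is calculated against vehicle-treated controls.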
Test [3] in a line: NCI Yeast Anticancer Drug Screen. Data for the sgs1 mgt1 strain (AID 161).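 Note: 0% = growth of cultures given vehicle only.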 The conditions noted are these: S. cerevisiae sgs1 mgt1 strain, at 50.0 µM, active compounds read high. The gist of the method:
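Test agents were incubated with a DNA-repair-mutant yeast strain. Growth was then read and compared against vehicle-treated controls.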

A short description of test [4]: NCI Yeast Anticancer Drug Screen. Data for the cln2 rad14 strain (AID 165).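 Note: 0% = growth equal to vehicle treated cultures.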 The conditions noted are these: S. cerevisiae cln2 rad14 strain, at 50.0 µM, active compounds read high. The essentials:
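The screen exposed genetically defined yeast (cln2 rad14) to test compounds and scored growth inhibition relative to vehicle-treated controls.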

Test [5] in a line: NCI Yeast Anticancer Drug Screen. Data for the bub3 strain (AID 167). The note with it: S. cerevisiae bub3 mutant strain, at 50.0 µM, active compounds read high. The gist of the method: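 Part of a panel of yeast mutants defective in DNA damage repair or cell cycle regulation. Each strain is grown with compound, and inhibition is calculated relative to solvent-treated cultures.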
The nature of test [6]: NCI Yeast Anticancer Drug Screen. Data for the mlh1 rad18 strain (AID 175). The note with it: S. cerevisiae mlh1 rad18 strain growth inhibition; at 50.0 µM; active compounds read high. The gist of the method: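 Compound-treated yeast growth, normalised to vehicle controls. Strain bears defined DNA repair mutations.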

Structures are written as SMILES. This is part of a sample that, as a whole, favours compounds with a hit. Of some 79,000 tested, about 15% had one in any assay. A number with no mark means an inactive call. Active and inactive are the calls of the source. Cut-off read from the data, not from the text of the source: active = growth inhibition above about 70%; inactive = the rest.

Regarding `CC1(CCOCc2ccccc2)NC(=O)NC1=O` (stereo not given), the growth inhibition in test [1] is -32.2%; in test [2], -8.4%; in test [3], -44.4%; in test [4], -33%; in test [5], -13.2%; in test [6] it was -19.9%.
For the compound `C/C1=C/C(C)CC(C)OC(=O)C(C)NC(=O)C(Cc2ccc(O)c(I)c2)N(C)C(=O)C(C)NC(=O)C(C)C1` (stereo not given), the growth inhibition in test [1] was 92.8% (active); in test [2], 93.7% (active); in test [3] it was 52.4%; in test [4], 90.7% (active); in test [5], 92.8% (active); in test [6], 91.2% (active).
Consider `CCCC(=O)C(=O)CCC`, for which the growth inhibition in test [1] is -5.25%; in test [2] it was -17.4%; in test [3], 2.3%; in test [4], -26.1%; in test [5], -0.15%; in test [6], -3.45%.
Take `Cc1ccccc1N1C(=O)/C(=C/c2ccc(N(CCC#N)CCC#N)cc2)N=C1c1cc([N+](=O)[O-])ccc1Cl`: the growth inhibition in test [1] was 4.65%; in test [2], 1.7%; in test [3] it was 26.1%; in test [4], 7.1%; in test [5] it was -1.7%; in test [6], 6.2%.
As to `CCCCCCCCCCCCCCCCS(=O)(=O)N/N=C(/c1ccc(OC)c(OC)c1)N1CCCCC1`, the growth inhibition is -24.9% in test [1]; -28.8% in test [2]; 8.6% in test [3]; 1.45% in test [4]; -18.1% in test [5]; -7% in test [6].
With `O=C(/C(=C(/[O-])C(F)(F)F)[n+]1cccc2ccccc21)C(F)(F)F`, the growth inhibition in test [1] was -8.6%; in test [2] it was -4.65%; in test [3] it was -11.2%; in test [4], -10.4%; in test [5], -1.4%; in test [6] it was 5.2%.
As to `CCOC(=O)C(C(=O)CC)C(=O)OCC`, the growth inhibition in test [1] is 14.3%; in test [2], 11.3%; in test [3] it was 16.2%; in test [4], 7.65%; in test [5], 14.2%; in test [6], 13.4%.
Take `O=C(CCBr)Nc1ccccc1`: the growth inhibition in test [1] is 11.1%; in test [2], -15.2%; in test [3], -7.15%; in test [4], -38.2%; in test [5] it was -7.35%; in test [6], -26.4%.
`O=C(NC(=O)C1(C(=O)O)CCCC1)Nc1ccccc1`: the growth inhibition was 7.95% in test [1]; -7.05% in test [2]; 6.4% in test [3]; -39.1% in test [4]; 27.4% in test [5]; -9.15% in test [6].
Take `Cc1ccnc(N=C/C=C2/C=CC=CN2O)c1`: the growth inhibition in test [1] was 0.25%; in test [2] it was -9.35%; in test [3], 1.75%; in test [4], 5.55%; in test [5], -8.45%; in test [6] it was -11.8%.
On to `CCN(C(=O)CCl)c1ccccc1`, for which the growth inhibition in test [1] was 15%; in test [2], 0.35%; in test [3] it was -0.1%; in test [4], -12.6%; in test [5], -7.25%; in test [6] it was 14.2%.
In the case of `O=C(NC1(C(=O)O)CCCC1)C(F)(F)F`, the growth inhibition in test [1] is -13.8%; in test [2], 14.7%; in test [3] it was -14.2%; in test [4], -25.3%; in test [5] it was 2.45%; in test [6], -8.25%.
On to `C=CCn1c(=S)sc2ccccc21`, for which the growth inhibition in test [1] is 14.8%; in test [2] it was 13.3%; in test [3] it was 12.8%; in test [4], 17.7%; in test [5], -7.65%; in test [6] it was -1.95%.
Take `NNC(=O)C(CC(C(=O)NN)C(=O)NN)C(=O)NN`: the growth inhibition in test [1] is 47.5%; in test [2] it was -1.5%; in test [3], 5.25%; in test [4] it was -22.5%; in test [5], 13.9%; in test [6] it was 29.7%.
With `Cc1ccc(S(=O)(=O)Nn2c(O)c(C#N)c(-c3ccc([N+](=O)[O-])cc3)c(C#N)c2=O)cc1`, the growth inhibition was 4.8% in test [1]; 6.9% in test [2]; -7.9% in test [3]; 15.6% in test [4]; -13.2% in test [5]; -8.8% in test [6].
As for `COc1cc(CN=c2nc(N(C)C)ss2)cc(OC)c1OC`, the growth inhibition in test [1] was -27.8%; in test [2] it was -11.2%; in test [3] it was 9.15%; in test [4], -3.35%; in test [5] it was -11.6%; in test [6], -4.35%.
On to `CCN(CC)CCCC(C)Nc1c2ccccc2nc2cc(Cl)cc(Cl)c12` (stereo not given), for which the growth inhibition is 17.6% in test [1]; 4.15% in test [2]; 3.1% in test [3]; 10.9% in test [4]; 9.6% in test [5]; 26.8% in test [6].
Turning to `CCC1(CC)C(=O)N(C(=O)c2ccc(Cl)cc2)N(C(=O)c2ccccc2Cl)C1=O`, the growth inhibition in test [1] is 22.3%; in test [2], 23.8%; in test [3], 5.8%; in test [4], 41.8%; in test [5] it was 49.2%; in test [6], -53.5%.
On to `CCC(=O)C1(CCCN(C)C)c2ccccc2Sc2ccccc21`, for which the growth inhibition in test [1] was -14.3%; in test [2] it was 2.45%; in test [3] it was -8.6%; in test [4], -38.1%; in test [5] it was -2.35%; in test [6] it was 4.6%.
Consider `Nc1nc2ncn(CC(O)COC(=O)c3ccccc3)c2c(=O)[nH]1` (stereo not given), for which the growth inhibition in test [1] was 23.8%; in test [2] it was -8.85%; in test [3] it was 27.3%; in test [4], 28.3%; in test [5] it was 27.4%; in test [6], 39.2%.

(Values after PubChem BioAssay (NCI).)
